Screening results deposited in PubChem BioAssay by National Center for Advancing Translational Sciences (NCATS).
Compounds with a hit are over-represented: about 9.3% of the library has one in this group of screens.
VACV Venus inh: vaccinia inhibition (Venus reporter) | Vaccinia virus Venus reporter expression, fluorescence | Potency, µM (titrated, usually from 36.5 µM), actives largely listed as inhibitors | hit rate 0.46% among 330,000 | AID 720580; calls by dose curve; tested in A549 cells; note: nearly all actives have a fitted effect of over 30% in size
FMDV antiviral: antivirals against foot and mouth disease virus; Potency, µM (highest dose often 57.9 µM), most hits filed as inhibitors; AID 1159524; FMDV antiviral cell-based qHTS; hit rate 1.2% among 410,000; calls by dose curve; tested in HEK293T cells; note: read-out not given here; nearly all actives have a fitted effect of over 45% in size
Sm TGR block: S. mansoni TGR enzyme inhibition; purified TGR, DTNB reduction, TNB absorbance 405 nm; Potency, µM (top dose mostly 114 µM), hits mostly inhibitors; hit rate 3% among 360,000; AID 485364; note: nearly all actives have a fitted effect of over 60% in size
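First, TGR (20 nM dispensed) and NADPH were mixed with compound. Second, a 15 min room-temperature incubation followed. Third, further NADPH and then DTNB were added to start the reaction. Finally, TNB absorbance was monitored kinetically.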
VACV mCherry inh: inhibitors of vaccinia virus infection (mCherry reporter signal). Vaccinia virus mCherry reporter infection, fluorescence. Potency, µM (titrated, usually from 36.5 µM), usual class: inhibitors. hit rate 0.63% among 310,000. AID 720579; calls by dose curve; tested in A549 cells; note: nearly all actives have a fitted effect of over 35% in size
HCV inhibitor: inhibitors of hepatitis C virus infection; Huh7.5.1 HCVcc-Cre infection, luciferase reporter, 44 h; Potency, µM (series often up to 41.8 µM), most hits filed as inhibitors; hit rate 3.4% among 340,000
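Compounds are dispensed onto cells plated 4 h earlier at 1,000 per well, with HCVcc-Cre virus (about 0.5 moi) added next. Following 44 h of culture, luminescent signal is measured for 15 sec after 15 min with substrate at room temperature.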
HCMV inh: human cytomegalovirus inhibition. HFF cells, HCMV-luciferase reporter, 72 h; stronger effect = lower value. hit rate 4.5% among 410,000. activity change, negative = inhibition, % at 57.5 µM; in the data active = activity change below about -60%; inconclusive = no clear call, values can overlap the other calls; inactive = above about -39%
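After 16 h attachment at 37C, HFF cells received test compound and HCMV-luciferase (1 PFU/cell); reporter luminescence read 72 h later, data normalized against buffer-only and known inhibitor Salinomycin.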
Of the large screens only hits and unclear results are named; the others gave an inactive call; ! = not active in a repeat. Unless noted, calls come from the whole dose curve; as a rule, active = well fitted curve in the direction sought with a large enough effect; inconclusive = small, poorly fitted or top-dose-only effect, or another doubt; inactive = no such curve, though single readings can be large; an effect the other way counts as inactive or inconclusive.

OCCN1CCN(CC/C=C2/c3ccccc3Sc3ccc(Cl)cc32)CC1	VACV Venus inh inconclusive, HCV inhibitor 11.2µM, HCMV inh inconclusive
COC(=O)c1ccc(N2C(=O)CC(N(C)Cc3ccccc3)C2=O)cc1 (stereo unspecified)	none (no result: VACV mCherry inh)
CC(NCC(O)COc1ccc2ccccc2c1)c1ccccc1 (stereo unspecified)	VACV mCherry inh inconclusive, HCV inhibitor 6.3µM, HCMV inh -84
CSc1nc(N2CCOCC2)c2c(c1C#N)CC(C(C)C)OC2 (stereo unspecified)	none (no result: VACV Venus inh, VACV mCherry inh)
Cc1ccc(S(=O)(=O)NNc2ccccc2)c(C)c1	Sm TGR block 40µM
CC(Oc1cccc(Cl)c1)C(=O)Nc1ccc(S(=O)(=O)N(C)C2CCN(C)CC2)cc1 (stereo unspecified)	VACV Venus inh inconclusive, VACV mCherry inh 11µM, HCV inhibitor inconclusive
CC1(Cc2ccccc2OC(F)(F)F)C(=O)Nc2ccc(-c3ccsc3)cc21 (stereo unspecified)	HCMV inh -75 (no result: Sm TGR block, HCV inhibitor)
Cc1ccc(S(=O)(=O)N2CCCCC2)cc1NC(=O)CSc1ncnc2ccccc12	VACV Venus inh inconclusive, VACV mCherry inh 11µM, HCV inhibitor inconclusive, HCMV inh -71
CC(C)CN(C(=O)CN1CCC(C)CC1)c1c(N)n(CC(C)C)c(=O)[nH]c1=O	none (no result: VACV Venus inh, VACV mCherry inh)
Cc1nn(C)c(C(=O)Sc2cccc(Cl)c2)c1[N+](=O)[O-]	Sm TGR block 1.4µM
O=c1c(Br)c(Br)cnn1-c1ccccc1	VACV Venus inh inconclusive, FMDV antiviral 14µM, Sm TGR block 3.2µM, VACV mCherry inh inconclusive, HCV inhibitor 8.9µM, HCMV inh -97
O=C(Nc1ccc2nc(SCC(=O)N3CCOCC3)sc2c1)c1ccc(Cl)cc1	VACV Venus inh inconclusive, FMDV antiviral 20µM, VACV mCherry inh inconclusive, HCMV inh -74 (no result: HCV inhibitor)
O=C(NC1CC1)c1ccc2nc(-c3ccco3)c(-c3ccco3)nc2c1	none (no result: FMDV antiviral, Sm TGR block, HCV inhibitor, HCMV inh)
CC(C)c1ccccc1NC(=O)CSc1nnc(COc2ccccc2)o1	none (no result: HCV inhibitor)
CS(=O)(=O)N1CCN(c2ccc(NC(=O)c3ccc([N+](=O)[O-])o3)cc2)CC1	HCV inhibitor inconclusive, HCMV inh -101 (no result: VACV Venus inh, VACV mCherry inh)
Cc1ccccc1Cc1c(C)nc2c(-c3ccccc3)c(C)[nH]n2c1=O	FMDV antiviral inconclusive, VACV mCherry inh inconclusive (no result: HCV inhibitor)
O=C(Nc1ccc(N2CCN(Cc3ccccc3F)CC2)cc1)c1ccc([N+](=O)[O-])o1	VACV Venus inh inconclusive, FMDV antiviral inconclusive, VACV mCherry inh 4µM, HCV inhibitor inconclusive, HCMV inh -100
O=C(NCCN1CCCCC1)c1cccc2c1C(=O)c1ccc(N3CCCC3)cc1S2(=O)=O	HCMV inh -65 (no result: Sm TGR block)
Cc1nc2nc(C)c(C)nc2nc1C	none (no result: VACV Venus inh, FMDV antiviral, Sm TGR block, VACV mCherry inh, HCV inhibitor)
O=[N+]([O-])c1cccc(NC(=S)N2CCN(c3ccccn3)CC2)c1	HCV inhibitor inconclusive, HCMV inh -65
O=C1[C@H](Oc2ccccc2)[C@@H](c2ccccc2)N1c1ccncc1	VACV Venus inh inconclusive, FMDV antiviral 15.8µM, HCV inhibitor inconclusive (no result: Sm TGR block)
COc1ccc(NC(=O)CCCNC(=O)c2ccc(Cl)cc2)c(OC)c1	none
COc1ccc(N2C(=O)CC(N3CCCCC3)C2=O)cc1 (stereo unspecified)	Sm TGR block 32µM
CCc1ccc(CN(C)C(=O)c2cc(COc3cccc4cnccc34)on2)cc1	FMDV antiviral inconclusive, HCV inhibitor 7.9µM, HCMV inh -99 (no result: VACV Venus inh, VACV mCherry inh)
Cc1ccc(-n2c(-c3ccco3)nc3c(cnn3-c3ccc(C)cc3)c2=O)cc1	FMDV antiviral 28µM!
O=c1c2ccccc2nc(SCc2nnc(-c3ccccc3Br)o2)n1Cc1ccco1	HCV inhibitor 13µM (no result: FMDV antiviral)
COC(=O)c1[nH]c2ccccc2c1NC(=O)CN1CCCCCC1	HCV inhibitor inconclusive
O=[N+]([O-])c1ccccc1CN1CCN(c2ncccn2)CC1	VACV mCherry inh inconclusive
CCOC(=O)N(C)[C@H]1C[C@H]2c3cc(-c4ccccc4C)ccc3CCN2C[C@H]1[C@H](C)O	HCMV inh -89 (no result: VACV Venus inh, FMDV antiviral, Sm TGR block, VACV mCherry inh, HCV inhibitor)
Cc1ccc(Cn2nnc3c(=O)[nH]c(C4CCN(C(=O)Cc5ccccc5F)CC4)nc32)cc1	none (no result: HCV inhibitor)
O=c1cc(-c2ccccc2)c2ccc3c(c2o1)CN(Cc1cccc(Cl)c1)CO3	none (no result: HCV inhibitor)
O=C(NC1CCN(CC(=O)N(c2ccccc2)c2ccccc2)CC1)c1ccc([N+](=O)[O-])cc1	HCV inhibitor inconclusive
COc1cccc(CNC(=O)C2CCCN(S(=O)(=O)N(C)c3ccc(F)cc3)C2)c1OC (stereo unspecified)	FMDV antiviral 22µM, HCMV inh -71 (no result: HCV inhibitor)
O=C(Nc1cccc(S(=O)(=O)N2CCCCC2)c1)C1CC(=O)N(Cc2ccccc2)C1 (stereo unspecified)	none (no result: VACV Venus inh, VACV mCherry inh)
O=C1CCc2cc(NS(=O)(=O)c3ccc(F)cc3)cc3c2N1CC3	HCV inhibitor inconclusive
NC(=O)c1nsc(C(=O)N(c2ccccc2)C(C(=O)NCC2CCCO2)c2cccs2)c1N (stereo unspecified)	none (no result: VACV Venus inh, VACV mCherry inh)
COc1cc2cc(C)c(SCC(=O)N3CCN(C(=O)c4ccco4)CC3)nc2cc1OC	FMDV antiviral inconclusive, Sm TGR block 17.8µM, HCV inhibitor inconclusive (no result: VACV Venus inh, VACV mCherry inh)
CCCS(=O)(=O)NC(=O)C1(C)CCCN(C(=O)c2ccc(C(F)(F)F)cc2)C1 (stereo unspecified)	none (no result: Sm TGR block, HCV inhibitor)
COc1cc2c(cc1OC)C(C)N(C(=O)c1cc3c(C)cc(C)cc3[nH]1)CC2 (stereo unspecified)	HCV inhibitor 22µM
S=C(Nc1nc2c(s1)CCCC2)NC1CC1	Sm TGR block 2.5µM
O=C(CSc1ncnc2c1cnn2-c1ccc(F)cc1)NC1CCCC1	FMDV antiviral inconclusive, HCV inhibitor 6.3µM
O=C(C1CCCN(S(=O)(=O)c2ccc(Cl)cc2)C1)N(Cc1cccs1)C1CC1 (stereo unspecified)	FMDV antiviral inconclusive, HCV inhibitor 10µM
CCOC(=O)N1CCN(C(=O)COc2cc(=O)n(CC)c3ccccc23)CC1	none (no result: VACV Venus inh, VACV mCherry inh)
O=C(c1ccco1)N1CCN(S(=O)(=O)c2ccc(Br)cc2)CC1	HCMV inh inconclusive (no result: VACV Venus inh, VACV mCherry inh)
CC(NC(=O)/C(C#N)=C/c1ccc(OCC(=O)O)cc1)c1ccccc1 (stereo unspecified)	none (no result: VACV Venus inh, VACV mCherry inh)
CCn1c2ccccc2c2nc3cc(S(=O)(=O)N4CCOCC4)ccc3nc21	VACV Venus inh inconclusive, VACV mCherry inh inconclusive, HCV inhibitor 10µM (no result: HCMV inh)
COc1ccc(C)cc1NC(=O)c1ccoc1C	HCV inhibitor 14.1µM (no result: VACV mCherry inh)
CCOc1ccc(-n2c(SCc3ccc([N+](=O)[O-])cc3)nnc2-c2ccc(OC)cc2)cc1	VACV mCherry inh inconclusive, HCV inhibitor inconclusive
COc1ccc(COC(=O)c2nc3nc(C)cc(C)n3n2)cc1F	none
O=C(Nc1cccs1)Nc1c(F)c(F)c(F)c(F)c1F	HCMV inh -61
Cc1nc(N)nc(N)c1-c1ccc(Cl)c(Cl)c1	VACV Venus inh 1µM, VACV mCherry inh 1µM, HCV inhibitor inconclusive, HCMV inh -98 (no result: Sm TGR block)
